Values joined by “and” are separate entries in the source; they are usually repeats but may differ in a detail not shown here. Identical values can stand only once. Inconclusive results are not listed. Active and inactive are the calls of the source. Unless noted, calls come from the whole dose curve; as a rule, active = well fitted curve in the direction sought with a large enough effect; inconclusive = small, poorly fitted or top-dose-only effect, or another doubt; inactive = no such curve, though single readings can be large; an effect the other way counts as inactive or inconclusive.

The target of assay [1] is Cytochrome P450 1A2 (Homo sapiens) (UniProt P05177). Put plainly: p450-cyp1a2 (AID 410; calls by dose curve; note: potency is the fitted concentration of half-maximal effect). Summed up:
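Luminescent demethylation readout: Luciferin-ME (100uM, equal to Km) turned over by 20nM CYP1A2 for 60 min at room temperature after NADPH regeneration addition, following 10 min compound preincubation. Normalization used 57 uM furafylline as full inhibition.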

Assay [2] is described as follows: NFAT Signaling Pathway (AID 444; active = well fitted curve in either direction with a large enough effect, not every such curve was filed as active;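 note: carbachol stimulus at about its EC50 of 1 µM final; % is set by controls: 0 for no effect and ±100 for the full control effect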). Particulars: Jurkat NFAT-bla M1, carbachol, beta-lactamase ratio, 5 h; at 38 µM (top of the series). Summed up: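 Jurkat cells carrying an NFAT-driven β-lactamase reporter and co-transfected muscarinic M1 receptor were treated with compound plus carbachol (1 uM final, an EC50 level) for 5 h at 37 °C. CCF4 loading followed for 1 h at RT; 460/530 nm ratio gave %activity.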

Assay [3] has as its target Glucocorticoid receptor (Homo sapiens) (UniProt P04150). Put plainly: GR-EFC Redistribution (AID 451; calls by dose curve; note: potency is the fitted concentration of half-maximal effect). Particulars: CHO-K1 GR-EFC translocation, beta-gal luminescence, 2 h. Summed up:
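CHO-K1 cells stably expressing nuclear-localized β-gal enzyme acceptor and GR fused C-terminally to the enzyme donor fragment; ligand-driven nuclear translocation restores β-gal by complementation. Compounds titrated up to 46 uM final, 2 h at 37 °C; luminescence read.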

Assay [4] has as its target Mitogen-activated protein kinase 10 (Mus musculus) (UniProt Q61831). As to the kind of experiment: JNK3 AlphaScreen Assay (AID 530; active = well fitted curve in either direction with a large enough effect, not every such curve was filed as active;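 note: kinase came from lysate of stimulated human HepG2 cells; signal reports phosphorylation of biotinylated GST-cJun 1-79 at Ser73 with 10 µM ATP; % is set by controls: 0 for no effect and ±100 for the full control effect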). The method, boiled down: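 Phosphorylation of biotinylated GST-cJun(1-79) at Ser73 is measured by AlphaScreen proximity luminescence. Enzyme is JNK3 in HepG2 lysates activated with interleukin-1beta and tumor necrosis factor alpha; ATP is 10 uM final.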

In assay [5] the target is 3',5'-cyclic-AMP phosphodiesterase 4B (Homo sapiens) (UniProt Q07343). Put plainly: qHTS Assay for Inhibitors of PDE-IV (AID 607; active = well fitted activation curve with a large enough effect in the main read-out, with a control signal flat, not every such curve was filed as active; note: % of control where 0% means no effect). Summed up:
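ACTOne HEK293 cells carry a modified cAMP-gated CNG channel and express endogenous PDE4; plated 1000 cells/well, compounds up to 22.9 uM final. Membrane-potential dye fluorescence (ex 535/em 590) was read; parental cells received 10 uM forskolin + 100 uM RO 20-1724.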
In general terms: qHTS replaces the single test concentration by a dilution series.

Assay [6] deals with Guanine nucleotide-binding protein G(i) subunit alpha-1 (Homo sapiens) (UniProt P63096). As to the kind of experiment: qHTS Assay for Inhibitors of RGS12 GoLoco Motif Activity (Green Fluorophore) (AID 879).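 Note: 0% = labeled peptide with Gαi1 and full inhibition = labeled peptide alone without protein; negative values mean loss of peptide binding seen as reduced polarization.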 The method, boiled down:
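A drop in FITC polarization marked displacement of the FITC-tagged RGS12 GoLoco peptide (10 nM) from Gαi1 (50 nM). Compounds were incubated 10 min at room temperature in Tris pH 7.5 buffer containing 150 mM NaCl, 0.1 mM GDP and 0.05% NP40; unlabeled peptide titration served as control.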

The nature of assay [7]: qHTS Assay for Identification of Small Molecule Antagonists for NFkB Signaling Pathway (AID 895; active = well fitted inhibition curve with a large enough effect in the signal ratio, with a control signal flat, not every such curve was filed as active; the % refers to the signal ratio; note: % is set by controls: 0 for no effect and ±100 for the full control effect). Summed up:
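NFkB-bla ME-180 cervical carcinoma cells with beta-lactamase reporter under NFkB response element; compounds added, then TNF alpha at 10 pM final (EC50), 5 h at 37 C. LiveBLAzer substrate 2 h, room temperature; emission 460/530 nm at 405 nm excitation.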

Assay [8] has as its target Pyruvate kinase (Leishmania mexicana) (UniProt Q27686). As to the kind of experiment: qHTS Validation Assay for Inhibitors of Leishmania Mexicana Pyruvate Kinase (AID 945).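 Note: 0% = DMSO only neutral control wells.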 Summed up:
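The enzyme is a highly purified E451W mutant of LmPYK used at 0.2 nM. It converts 0.5 mM PEP and 0.1 mM ADP over 1 h at room temperature; product ATP is quantified by luciferase luminescence relative to DMSO controls.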

The target of assay [9] is Pyruvate kinase PKM (Homo sapiens) (UniProt P14618). As to the kind of experiment: qHTS Assay for Activators of Human Muscle Pyruvate Kinase (AID 954; active = well fitted curve in the direction sought with a large enough effect, not every such curve was filed as active;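 note: 0% = uninhibited enzyme and -100% = no enzyme or full thiadiazolimine inhibition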). The method, boiled down:
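A coupled luminescent readout tracked ATP made from ADP by purified PKM2. Final conditions included 0.1 nM enzyme, PEP and ADP at 0.5 and 0.1 mM, pH 7.2 imidazole buffer with BSA, and a one-hour room-temperature reaction.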

Assay [10] addresses Alpha-galactosidase A (Homo sapiens) (UniProt P06280). Put plainly: Counterscreen for Glucocerebrosidase Inhibitors: qHTS Assay for Human alpha-Galactosidase at pH 4.5 (AID 992). Note: 0% is about no effect. The method, boiled down:
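Citrate buffer pH 4.5, Tween-20 0.005%. Enzyme 2 nM, substrate 80 uM, 20 min RT. Stop pH 10. Fluorescence Ex 365/Em 440. AC50 by Hill fit.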

Assay [11] addresses alpha-glucosidase (Oryza sativa, rice) (UniProt Q653V4). Put plainly: Counterscreen for Glucocerebrosidase Inhibitors: qHTS Assay for Rice alpha-Glucosidase at pH 5.0 (AID 997).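 Note: 0% = full activity with enzyme and -100% = basal without enzyme.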 Summed up: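 Endpoint fluorogenic assay at pH 5.0: compounds (0.7 nM to 77 uM) titrated against 4 nM rice enzyme and 400 uM 4-MU-alpha-glucoside for 20 min at room temperature; NaOH/glycine stop, read ex 365/em 440 nm, Hill-fitted AC50.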

The target in assay [12] is Alpha-galactosidase (Coffea arabica) (UniProt Q42656). Put plainly: Counterscreen for Glucocerebrosidase Inhibitors: qHTS Assay for Coffee Bean alpha-Galactosidase at pH 5.9 (AID 998).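 Note: plate controls were uninhibited enzyme for no effect and no-enzyme basal signal for full effect.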 The method, boiled down: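 In 50 mM citric acid pH 5.9 with 0.005% Tween-20, coffee bean enzyme hydrolyses 80 uM 4-MU alpha-D-galactopyranoside over 20 min at RT. Activity is normalized to controls; AC50 comes from Hill-modelled concentration-response data.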
Chain of Alpha-galactosidase (Coffea arabica) (Q42656 whole entry, looked up): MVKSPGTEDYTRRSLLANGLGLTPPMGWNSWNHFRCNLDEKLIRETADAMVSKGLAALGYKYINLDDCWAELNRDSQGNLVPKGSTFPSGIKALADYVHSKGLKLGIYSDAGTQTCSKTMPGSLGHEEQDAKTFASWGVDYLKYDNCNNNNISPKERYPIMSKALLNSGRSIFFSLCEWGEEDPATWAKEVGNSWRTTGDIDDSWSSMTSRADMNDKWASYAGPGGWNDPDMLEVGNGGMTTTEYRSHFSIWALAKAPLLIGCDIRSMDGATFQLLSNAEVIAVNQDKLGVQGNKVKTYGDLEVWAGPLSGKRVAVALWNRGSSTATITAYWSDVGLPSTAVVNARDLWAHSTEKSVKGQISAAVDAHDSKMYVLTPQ

Assay [13] can be described thus: qHTS Assay for Lipid Storage Modulators (AID 1519; calls by dose curve). Particulars: Drosophila S3 cells, BODIPY lipid droplet/cell ratio, laser cytometry, cells loaded with oleic acid. Summed up:
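Cells seeded at 5,000 per well were treated with compounds over a concentration series and loaded with oleic acid (400 uM, as added). Lipid droplet fluorescence (488 nm excitation, 500-530 nm channel) was read by laser-scanning cytometry and normalized to 20 uM Triacsin C.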

Assay [14] concerns the target DNA repair nuclease/redox regulator APEX1 (Homo sapiens) (UniProt P27695). Put plainly: qHTS Validation Assay for Inhibitors of the Human Apurinic/apyrimidinic Endonuclease 1 (APE1) (AID 1705;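 note: TAMRA fluorescence gain over two minutes as APE1 cuts a quenched THF abasic duplex; % is set by controls: 0 for no effect and ±100 for the full control effect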). The method, boiled down: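 qHTS, 1536-well. APE1 + cpd 15 min RT → 50 nM TAMRA/BHQ-2 THF-abasic dsDNA substrate → kinetic fluorescence, 3 reads/60 s; delta(read3−read1) = reaction progress. No-enzyme buffer = negative control.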

A short description of assay [15]: Counterscreen for APE1 Inhibitors: Fluorescent Dye Displacement Validation Assay (AID 1707).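 Note: plate controls were ThO with dsDNA and no compound for no effect and ThO without dsDNA for full effect.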 Summed up: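 Signal: ThO fluorescence (ex 480 nm/em 540 nm) on binding 50 nM dsDNA; displacement by test compound reduces it. Conditions: 250 nM dye, 50 mM Tris-HCl pH7.5, 2 mM MgCl2, 50mM NaCl, 0.01% Tween-20.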
The target in assay [16] is Endonuclease 4 (Escherichia coli (strain K12)) (UniProt P0A6C1). Put plainly: Counterscreen for APE1 Inhibitors: qHTS Validation Assay for Inhibitors of Endonuclease IV (AID 1708). Note: % is set by controls: 0 for no effect and ±100 for the full control effect. The method, boiled down:
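Enzyme (2 nM) + compound, 15 min RT; add 50 nM TAMRA/BHQ-2 THF-site dsDNA; kinetic read ex525/em598, 3 reads/60 s; activity = read 3 − read 1. Buffer Tris pH 7.5, 50 mM NaCl, 2 mM MgCl2, DTT, Tween-20.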
Background: Counterscreens check selectivity or assay interference.

Chain of 3',5'-cyclic-AMP phosphodiesterase 4B (Homo sapiens) (Q07343 whole entry, looked up): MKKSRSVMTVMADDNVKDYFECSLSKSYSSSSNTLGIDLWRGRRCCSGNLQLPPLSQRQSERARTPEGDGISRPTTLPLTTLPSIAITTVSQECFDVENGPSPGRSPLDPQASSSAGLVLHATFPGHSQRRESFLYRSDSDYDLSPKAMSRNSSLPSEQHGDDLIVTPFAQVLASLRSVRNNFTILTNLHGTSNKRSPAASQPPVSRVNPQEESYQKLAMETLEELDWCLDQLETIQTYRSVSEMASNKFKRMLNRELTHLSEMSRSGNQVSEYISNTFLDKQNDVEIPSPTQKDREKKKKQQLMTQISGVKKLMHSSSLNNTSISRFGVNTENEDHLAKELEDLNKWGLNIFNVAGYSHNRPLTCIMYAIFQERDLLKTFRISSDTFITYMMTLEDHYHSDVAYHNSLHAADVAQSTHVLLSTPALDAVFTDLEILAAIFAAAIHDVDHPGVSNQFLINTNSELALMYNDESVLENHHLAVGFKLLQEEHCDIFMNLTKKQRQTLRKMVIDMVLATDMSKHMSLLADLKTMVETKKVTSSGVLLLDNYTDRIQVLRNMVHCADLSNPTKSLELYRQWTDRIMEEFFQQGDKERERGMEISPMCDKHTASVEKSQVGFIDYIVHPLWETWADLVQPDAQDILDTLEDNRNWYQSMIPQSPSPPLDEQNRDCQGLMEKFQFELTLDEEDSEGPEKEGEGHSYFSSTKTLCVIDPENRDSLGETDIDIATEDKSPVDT
Chain of Cytochrome P450 1A2 (Homo sapiens) (P05177 whole entry, looked up): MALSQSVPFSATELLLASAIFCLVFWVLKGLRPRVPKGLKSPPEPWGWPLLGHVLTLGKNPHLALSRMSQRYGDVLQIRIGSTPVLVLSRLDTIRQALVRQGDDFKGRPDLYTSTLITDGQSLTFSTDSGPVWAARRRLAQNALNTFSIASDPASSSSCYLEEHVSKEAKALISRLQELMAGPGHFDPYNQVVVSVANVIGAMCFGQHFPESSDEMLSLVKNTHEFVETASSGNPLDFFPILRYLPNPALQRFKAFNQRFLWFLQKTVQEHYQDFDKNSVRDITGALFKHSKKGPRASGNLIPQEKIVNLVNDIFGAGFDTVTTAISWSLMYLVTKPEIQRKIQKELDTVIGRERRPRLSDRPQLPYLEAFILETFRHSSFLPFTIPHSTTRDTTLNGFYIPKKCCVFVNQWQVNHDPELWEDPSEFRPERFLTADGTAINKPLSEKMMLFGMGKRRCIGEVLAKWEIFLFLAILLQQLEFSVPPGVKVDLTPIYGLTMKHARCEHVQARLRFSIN
Chain of Glucocorticoid receptor (Homo sapiens) (P04150 whole entry, looked up, the tested form may be a part): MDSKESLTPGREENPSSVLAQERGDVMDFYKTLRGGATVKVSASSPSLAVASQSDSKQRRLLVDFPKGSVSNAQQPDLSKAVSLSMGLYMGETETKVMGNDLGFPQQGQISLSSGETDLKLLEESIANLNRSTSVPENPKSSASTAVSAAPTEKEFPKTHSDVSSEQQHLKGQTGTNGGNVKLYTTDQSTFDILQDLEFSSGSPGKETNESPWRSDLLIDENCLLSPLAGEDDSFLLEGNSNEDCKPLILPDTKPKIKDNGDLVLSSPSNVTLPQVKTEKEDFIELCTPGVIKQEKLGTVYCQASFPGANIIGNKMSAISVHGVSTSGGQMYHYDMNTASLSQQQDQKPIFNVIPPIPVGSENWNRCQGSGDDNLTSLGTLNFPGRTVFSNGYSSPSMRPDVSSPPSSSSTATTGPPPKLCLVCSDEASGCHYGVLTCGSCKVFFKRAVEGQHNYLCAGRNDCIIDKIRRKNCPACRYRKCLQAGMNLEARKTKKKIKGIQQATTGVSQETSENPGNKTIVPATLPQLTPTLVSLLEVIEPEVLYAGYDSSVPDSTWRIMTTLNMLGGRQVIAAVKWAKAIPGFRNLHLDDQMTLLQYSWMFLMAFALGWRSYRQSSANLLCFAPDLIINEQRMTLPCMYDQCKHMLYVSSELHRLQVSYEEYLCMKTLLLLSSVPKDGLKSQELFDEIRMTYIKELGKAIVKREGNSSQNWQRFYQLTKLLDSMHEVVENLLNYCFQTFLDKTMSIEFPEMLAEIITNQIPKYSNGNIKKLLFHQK
Chain of DNA repair nuclease/redox regulator APEX1 (Homo sapiens) (P27695 whole entry, looked up): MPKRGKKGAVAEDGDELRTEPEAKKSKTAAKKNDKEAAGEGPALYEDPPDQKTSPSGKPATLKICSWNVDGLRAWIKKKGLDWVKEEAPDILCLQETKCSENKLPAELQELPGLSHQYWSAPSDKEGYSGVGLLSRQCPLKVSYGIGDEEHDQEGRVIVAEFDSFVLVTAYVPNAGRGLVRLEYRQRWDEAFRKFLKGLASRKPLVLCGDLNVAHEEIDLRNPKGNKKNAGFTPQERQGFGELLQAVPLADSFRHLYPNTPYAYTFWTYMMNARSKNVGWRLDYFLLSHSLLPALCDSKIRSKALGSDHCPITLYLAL
Chain of Pyruvate kinase PKM (Homo sapiens) (P14618 whole entry, looked up): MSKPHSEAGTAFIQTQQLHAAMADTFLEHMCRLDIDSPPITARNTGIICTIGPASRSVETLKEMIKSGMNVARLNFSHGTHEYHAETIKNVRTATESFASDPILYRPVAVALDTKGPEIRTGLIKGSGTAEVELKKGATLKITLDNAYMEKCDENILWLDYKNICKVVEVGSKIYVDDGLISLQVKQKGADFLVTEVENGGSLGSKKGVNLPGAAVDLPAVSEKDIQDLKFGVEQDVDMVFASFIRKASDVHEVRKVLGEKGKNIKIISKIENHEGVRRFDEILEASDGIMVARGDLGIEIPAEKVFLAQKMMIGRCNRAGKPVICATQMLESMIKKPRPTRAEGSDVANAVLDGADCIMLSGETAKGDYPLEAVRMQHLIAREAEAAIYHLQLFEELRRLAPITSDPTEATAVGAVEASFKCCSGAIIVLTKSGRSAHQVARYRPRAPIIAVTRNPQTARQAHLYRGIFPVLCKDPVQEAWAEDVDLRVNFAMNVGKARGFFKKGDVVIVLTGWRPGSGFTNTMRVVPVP
Chain of Alpha-galactosidase A (Homo sapiens) (P06280 whole entry, looked up): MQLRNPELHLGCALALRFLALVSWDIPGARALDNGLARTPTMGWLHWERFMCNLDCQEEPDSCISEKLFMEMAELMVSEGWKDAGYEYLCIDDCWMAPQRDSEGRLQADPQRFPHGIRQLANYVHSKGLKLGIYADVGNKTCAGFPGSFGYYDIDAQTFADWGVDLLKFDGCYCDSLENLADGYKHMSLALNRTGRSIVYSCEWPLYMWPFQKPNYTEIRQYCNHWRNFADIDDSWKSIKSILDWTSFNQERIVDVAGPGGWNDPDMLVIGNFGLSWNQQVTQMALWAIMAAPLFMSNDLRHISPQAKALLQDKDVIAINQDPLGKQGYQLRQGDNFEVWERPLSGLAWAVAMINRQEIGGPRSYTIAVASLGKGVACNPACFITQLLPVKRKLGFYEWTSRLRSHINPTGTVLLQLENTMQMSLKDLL
Chain of Guanine nucleotide-binding protein G(i) subunit alpha-1 (Homo sapiens) (P63096 whole entry, looked up): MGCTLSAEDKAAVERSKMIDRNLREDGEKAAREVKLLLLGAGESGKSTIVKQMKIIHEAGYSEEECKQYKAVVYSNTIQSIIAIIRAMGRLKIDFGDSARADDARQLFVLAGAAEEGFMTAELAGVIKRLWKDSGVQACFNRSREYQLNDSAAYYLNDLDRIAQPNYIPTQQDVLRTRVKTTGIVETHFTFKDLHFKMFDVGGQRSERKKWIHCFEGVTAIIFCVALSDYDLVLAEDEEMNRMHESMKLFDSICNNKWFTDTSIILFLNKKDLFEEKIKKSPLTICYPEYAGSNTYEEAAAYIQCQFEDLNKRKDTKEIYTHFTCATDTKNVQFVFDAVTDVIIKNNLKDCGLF
Chain of Pyruvate kinase (Leishmania mexicana) (Q27686 2-499 E452W): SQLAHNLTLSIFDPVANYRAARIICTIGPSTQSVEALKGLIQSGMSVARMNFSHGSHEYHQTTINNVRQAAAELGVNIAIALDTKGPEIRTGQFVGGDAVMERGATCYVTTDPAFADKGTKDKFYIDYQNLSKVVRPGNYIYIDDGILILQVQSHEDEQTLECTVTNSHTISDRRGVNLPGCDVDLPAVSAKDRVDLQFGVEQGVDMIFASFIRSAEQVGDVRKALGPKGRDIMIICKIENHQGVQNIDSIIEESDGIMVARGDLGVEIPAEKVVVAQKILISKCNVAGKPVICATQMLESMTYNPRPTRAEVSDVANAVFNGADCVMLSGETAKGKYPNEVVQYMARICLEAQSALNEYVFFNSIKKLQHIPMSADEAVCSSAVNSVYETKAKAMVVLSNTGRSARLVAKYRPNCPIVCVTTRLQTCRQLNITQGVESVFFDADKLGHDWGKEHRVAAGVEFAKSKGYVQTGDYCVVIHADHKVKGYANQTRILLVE

On to `CN1CCN(c2ccc3ccccc3n2)CC1`, for which the Potency in assay [1] was 10 µM (active) and 3.16 µM (active); in [3], > 46 µM (inactive). Moreover, the activity change, negative = inhibition in [2] was -20.6% (inactive); in assay [13] (at 57.5 µM (top of the series)), -1.18% (inactive) and 2.43% (inactive). Further, the outcome in [4], in [6], in [8], in assay [9], in assay [10] and in assay [11] was inactive. Also, the result in assay [12] and in [16] was inactive. Also, the Potency result in assay [5], in [7], in [14] and in assay [15] was “inactive” throughout. The max response in assay [13] (measured here: cell count channel max response) was 12.9% and -15.1%; in assay [13] (measured here: lipid channel max response) it was 12.4% and -14.2%.

The values are drawn from PubChem BioAssay (NCATS).
